Compound activity (PubChem BioAssay)
The list is not random: actives were taken first. Their share in the collection is about 9.8%.
JMJD2E inh – blocks human JMJD2E demethylase activity. Potency, µM (top dose mostly 57.1 µM), most hits filed as inhibitors. B2RXH2. AID 2147. JMJD2E catalytic domain, FDH-coupled NADH fluorescence (FDH is formaldehyde dehydrogenase). 230,000 compounds, 1.6% hits; active means well fitted inhibition curve with a large enough effect, not every such curve was filed as active; inconclusive means small, poorly fitted or top-dose-only effect, or another doubt; inactive means no such curve, though single readings can be large or run the other way; further: nearly all actives have a fitted effect of over 50% in size
HPGD block – blocks human HPGD enzyme activity; Potency, µM, hits mostly inhibitors; 150,000 compounds, 4.3% hits; purified HPGD, NADH fluorescence kinetic, PGE2 substrate; P15428; active means well fitted inhibition curve with a large enough effect, not every such curve was filed as active; inconclusive means small, poorly fitted or top-dose-only effect, or another doubt; inactive means no such curve, though single readings can be large or run the other way
Target sequence (P15428 whole entry, looked up): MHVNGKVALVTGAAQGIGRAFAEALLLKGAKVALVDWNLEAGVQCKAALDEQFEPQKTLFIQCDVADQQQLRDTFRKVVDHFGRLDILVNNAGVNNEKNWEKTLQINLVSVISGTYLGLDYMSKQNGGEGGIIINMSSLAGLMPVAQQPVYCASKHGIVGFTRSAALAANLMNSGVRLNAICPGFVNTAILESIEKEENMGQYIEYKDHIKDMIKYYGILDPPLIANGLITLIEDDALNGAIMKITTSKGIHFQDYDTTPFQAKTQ
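20 nM HPGD preincubated 15 min at room temperature with compound in 50 mM Tris-HCl pH 8, 0.01% Tween 20. Started with 1 mM NAD+ and 30 uM prostaglandin E2; NADH fluorescence (360/450 nm) read 5 times over 30-s intervals, last minus first.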
HTT aggregate – reduces HttQ103-GFP aggregates in PC12 cells; 220,000 compounds, 1.1% hits; Potency, µM (series often up to 46.1 µM), hits mostly inhibitors; AID 1688; PC12 HttQ103-GFP aggregates, Acumen cytometry, 40 h; further: nearly all actives have a fitted effect of over 60% in size
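Using laser scanning cytometry, GFP-positive aggregates were counted after lysis of PC12 cells induced with 100 nM tebufenozide to express HTT exon 1 Q103–GFP. Compounds were tested in titration.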
HTT cytoprotect – protects HTT-Q103 PC12 cells, measured by ATP; PC12 HTT-Q103 induced, cytoprotection, ATP luminescence, 40 h; Potency, µM (titrated, usually from 56.4 µM), most hits filed as activators; 230,000 compounds, 0.14% hits; AID 1471; further: nearly all actives have a fitted effect of over 45% in size
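Quantitative HTS on tebufenozide-induced (100 nM) PC12 cells expressing HTTQ103 exon 1–GFP; compounds tested as a concentration series; survival measured via cellular ATP.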
CBFb-RUNX1 inh – inhibitors of human CBF-beta and RUNX1 interaction | AID 1477 | 230,000 tested, under 10 active | AlphaScreen CBFb-His/RUNX1-biotin binding, biochemical | Potency, µM (series often up to 59.8 µM), usual class: inhibitors
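Read-out: AlphaScreen. Format: His-CBF-beta with biotinylated RUNX1 (30 nM each) preincubated 20 min, compound 15 min, Ni-chelate plus streptavidin beads 90 min; room temperature throughout.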
ALDH1A1 block – ALDH1A1 (human) enzyme inhibition; Purified ALDH1A1, NADH fluorescence, propionaldehyde substrate; Potency, µM (series often up to 75.3 µM), actives largely listed as inhibitors; 220,000 compounds, 7.3% hits; AID 1030; active means well fitted inhibition curve with a large enough effect, not every such curve was filed as active; inconclusive means small, poorly fitted or top-dose-only effect, or another doubt; inactive means no such curve, though single readings can be large or run the other way
Target sequence (P00352 whole entry, looked up): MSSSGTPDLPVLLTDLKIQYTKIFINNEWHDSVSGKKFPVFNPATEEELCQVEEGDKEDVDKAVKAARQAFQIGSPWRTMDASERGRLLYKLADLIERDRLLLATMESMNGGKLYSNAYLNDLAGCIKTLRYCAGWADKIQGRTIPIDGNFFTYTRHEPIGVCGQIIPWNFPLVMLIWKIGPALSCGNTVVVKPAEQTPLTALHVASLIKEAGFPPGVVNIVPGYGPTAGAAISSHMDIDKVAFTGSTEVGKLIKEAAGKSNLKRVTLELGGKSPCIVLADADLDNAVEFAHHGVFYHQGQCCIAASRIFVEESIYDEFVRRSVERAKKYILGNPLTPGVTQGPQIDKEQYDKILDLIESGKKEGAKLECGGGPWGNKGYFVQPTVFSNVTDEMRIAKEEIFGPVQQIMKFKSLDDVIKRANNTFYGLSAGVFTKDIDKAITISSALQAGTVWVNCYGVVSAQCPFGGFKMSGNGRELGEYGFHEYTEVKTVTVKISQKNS
Each line names hits and unclear results; the compound was inactive in the other large screens. Unless noted, the call rests on the fitted dose curve; in most records, active means well fitted curve in the direction sought with a large enough effect; inconclusive means small, poorly fitted or top-dose-only effect, or another doubt; inactive means no such curve, though single readings can be large; an effect the other way counts as inactive or inconclusive.

Cc1ccc(-c2nc3cnccn3c2Nc2ccc3c(c2)OCCO3)o1	ALDH1A1 block 13µM
COC(=O)C/C=C\[C@@H](C)[C@@H](/C=N\OC[C@@H]1O[C@H](c2ccccc2)C=C[C@@H]1Oc1ccc(OC)cc1)OC	none (no result: JMJD2E inh, HPGD block, HTT aggregate)
Cc1nn(-c2ccccc2)c(Cl)c1C(=O)NCCN(C)C	none (no result: HPGD block)
CCC(C)/C(C)=N/NC(=O)c1ccc(CSc2nc3ccccc3s2)cc1 (stereo not drawn)	HPGD block 20µM, ALDH1A1 block 20µM (no result: HTT cytoprotect)
COC(=O)NC(/C(C(=O)OC)=C(\C)NCc1ccccc1)c1cccs1 (stereo not drawn)	none (no result: JMJD2E inh, HPGD block, HTT aggregate)
Cc1oc(-c2ccccc2F)nc1CS(=O)CC(=O)NCc1cccs1 (stereo not drawn)	none
CCOc1cnn(-c2cc(Oc3ccc(C)cc3)ncn2)c(=O)c1Cl	ALDH1A1 block 11µM
Cc1cc(NC(=O)CN2CCN(C/C=C/c3ccccc3)CC2)c([N+](=O)[O-])cc1C	none
O=C(C1CCN(c2nnnn2-c2ccccc2)CC1)N1CCN(c2ccccc2)CC1	ALDH1A1 block 10µM
CC12CCC(/C(=N/O)C1=O)C2(C)C (stereo not drawn)	none (no result: JMJD2E inh, HPGD block, HTT aggregate, HTT cytoprotect, ALDH1A1 block)
CCc1nc(NCCO)c(C#N)c2c1CSC(C)(C)C2	JMJD2E inh inconclusive (no result: HPGD block, ALDH1A1 block)
COc1ccccc1N(CC(=O)NCC1CCCO1)C(=O)CNS(=O)(=O)c1ccc(Cl)cc1 (stereo not drawn)	none (no result: HPGD block, ALDH1A1 block)
Nc1cccnc1Sc1ccc([N+](=O)[O-])cn1	HPGD block 10µM, ALDH1A1 block inconclusive (no result: HTT cytoprotect)
CCn1c(N)c(C(=O)Nc2ccccc2C(=O)OC)sc1=S	HPGD block 25µM, ALDH1A1 block 28µM
O=C1C=C(N2CCCCC2)C2(CCCCC2)O1	ALDH1A1 block 10µM (no result: HPGD block, HTT aggregate, HTT cytoprotect)
Cc1ccccc1-n1ncc2c(SCC(=O)N3c4ccccc4CC3C)ncnc21 (stereo not drawn)	ALDH1A1 block 14.1µM
CCN1C(=C2C(=O)c3ccccc3C2=O)C=Cc2ccccc21	none
CCOC(=O)C1CCN(C(c2cc3c(C)ccc(C)c3[nH]c2=O)c2nnnn2C2CCCCC2)CC1 (stereo not drawn)	ALDH1A1 block inconclusive
CCc1ccccc1-n1nnnc1-c1cnccc1C(F)(F)F	ALDH1A1 block 17.8µM (no result: HPGD block)
CC(=O)Nc1cc[n+](C(C)C(=O)c2ccc(Br)cc2)cc1 (stereo not drawn)	HTT cytoprotect inconclusive (no result: HPGD block)
COc1cc(C2C3=C(Nc4nc(N)[nH]c(=O)c42)c2ccccc2C3=O)ccc1O (stereo not drawn)	none (no result: HPGD block, ALDH1A1 block)
O=C(CCN1CCCCC1)c1csc2ccccc12	ALDH1A1 block 0.14µM (no result: JMJD2E inh, HTT aggregate, CBFb-RUNX1 inh)
Cc1cccc(-c2c3c(=O)n(C)c(=O)n(C)c3cn2CC2CCCO2)c1 (stereo not drawn)	ALDH1A1 block 20µM
COc1ccc(NS(=O)(=O)c2ccc3nc(COc4cccc5ccccc45)[nH]c3c2)cc1	HPGD block 35µM, HTT aggregate inconclusive, ALDH1A1 block 22µM
Cc1ccc(-c2cc(C(=O)Nc3ccc(S(=O)(=O)N4CC(C)OC(C)C4)cc3)[nH]n2)c(O)c1 (stereo not drawn)	none (no result: HPGD block, ALDH1A1 block)
CN(Cc1ccon1)C(=O)CC1C(=O)NCCN1CC1CCCCC1 (stereo not drawn)	JMJD2E inh inconclusive (no result: HPGD block)
COC(=O)C1=NNC2C(=O)N(C3CCCCC3)C(=O)C12 (stereo not drawn)	ALDH1A1 block inconclusive (no result: HPGD block)
COc1ccc(-c2nnc(SCC(=O)N3CCCC(C)C3)o2)c(OC)c1 (stereo not drawn)	HPGD block 16µM, ALDH1A1 block inconclusive
COc1ccc(C(=O)NCC2CCCO2)cc1 (stereo not drawn)	HPGD block 13µM (no result: HTT cytoprotect)
CN(C)/C=C/C(=O)c1cc(F)cc(C(F)(F)F)c1	none (no result: HPGD block)
CNC(=O)CN(Cc1ccccc1)S(=O)(=O)c1ccccc1	none
O=[N+]([O-])c1ccc(N2CCC(=NOCc3ccc(Cl)cc3)CC2)cc1	ALDH1A1 block 12.6µM
COc1ccccc1OCCCOc1ccc([N+](=O)[O-])cc1Cl	HPGD block 16µM
Cc1ccc(CN2CCN(/N=C/c3cc(Br)cc(Br)c3O)CC2)cc1	ALDH1A1 block inconclusive
COc1cccc(CNC(=O)Cn2cccc2)c1	HPGD block 14µM, HTT cytoprotect inconclusive
N#CC1=C(N)C2=C(N3CCCCC3)CCCC2C1(C#N)C#N (stereo not drawn)	JMJD2E inh inconclusive, CBFb-RUNX1 inh inconclusive, ALDH1A1 block inconclusive
CC(C)(CSc1ncccn1)NS(=O)(=O)c1ccccc1	ALDH1A1 block inconclusive (no result: HPGD block)
CC(CCc1ccccc1)N(C)CC(O)c1cccc([N+](=O)[O-])c1 (stereo not drawn)	none (no result: HPGD block, ALDH1A1 block)
Fc1ccccc1C1c2cccn2CCN1C(=S)Nc1ccc(Br)cc1 (stereo not drawn)	JMJD2E inh inconclusive, HTT aggregate inconclusive, ALDH1A1 block 14µM (no result: HPGD block)
c1ccc(-c2cn3c(n2)-c2ccccc2C3)cc1	JMJD2E inh 3.16µM, HPGD block inconclusive, ALDH1A1 block inconclusive
CN(C)c1nc(C(=O)NN)nc(N(C)C)n1	ALDH1A1 block 13µM
CC1CC(C)(C)NCc2ccccc21 (stereo not drawn)	ALDH1A1 block 0.56µM (no result: HPGD block)
COc1ccc(Cc2nnc(SCC(=O)N3CCCC(C)C3)o2)cc1 (stereo not drawn)	ALDH1A1 block 0.89µM (no result: HPGD block, HTT aggregate, HTT cytoprotect)
CN(C)S(=O)(=O)c1cccc(NC(=S)N/N=C/c2cccc(O)c2)c1	none (no result: HPGD block)
Clc1ccccc1OCc1nn2c(-c3ccncc3)nnc2s1	HPGD block 4µM, ALDH1A1 block inconclusive
Cc1ccc(C(CC(=O)NCc2ccco2)c2ccccc2)c(O)c1 (stereo not drawn)	HPGD block 16µM
O=C(Cn1cccc1)NCc1cccs1	HPGD block 20µM
COC(=O)CSC1=C(C#N)C(=O)NC(c2ccccc2)S1 (stereo not drawn)	JMJD2E inh inconclusive, ALDH1A1 block 24µM
Cc1ccc(NC(=O)c2cc(-c3ccco3)nc3ccccc23)cc1S(=O)(=O)N1CCOCC1	JMJD2E inh 16µM, CBFb-RUNX1 inh inconclusive, ALDH1A1 block inconclusive (no result: HPGD block)
Cn1c(N)c(C(=O)Nc2ccc3ccccc3c2)sc1=S	HPGD block 8.9µM, ALDH1A1 block 13µM
O=C(O)CC(NNC(=O)c1ccccc1)C(=O)Nc1ccc([N+](=O)[O-])cc1 (stereo not drawn)	none (no result: HPGD block, ALDH1A1 block)
COc1ccc2nc(C)cc(SCC(=O)N/N=C/c3ccc(O)cc3O)c2c1	HTT aggregate inconclusive, ALDH1A1 block 25.1µM
COC(=O)c1c(NC(=O)C2COc3ccccc3O2)sc2c1CCN(C(C)=O)C2 (stereo not drawn)	JMJD2E inh inconclusive, HPGD block inconclusive, ALDH1A1 block 31.6µM
CCOC(=O)c1ccc(N2C(=O)CC(N3CCC(C(N)=O)(N4CCCCC4)CC3)C2=O)cc1 (stereo not drawn)	ALDH1A1 block 8.91µM
COc1cccc2c(SCC(=O)N/N=C/c3ccc(O)cc3O)cc(C)nc12	JMJD2E inh 28.2µM, ALDH1A1 block 28.2µM (no result: HPGD block)
